# Reference: the supplement of paper PMC6378613
# Compound: Cc1ccc(-c2ccc3c(ccc4sc5c(c43)NC[C@@H](C)NC5=O)n2)cn1
# Assay: kinase activity remaining relative to vehicle control; higher = less inhibition
# Procedure: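 In vitro radiometric kinase profiling of the MK2 inhibitor PF-3644022 at 0.1, 1 and 10 µM against a panel of kinases (MRC International Centre for Kinase Profiling, Dundee). Read-out is % kinase activity remaining relative to the vehicle control, mean of n=2.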
# UniProt P45983, sequence (P45983 whole entry, looked up): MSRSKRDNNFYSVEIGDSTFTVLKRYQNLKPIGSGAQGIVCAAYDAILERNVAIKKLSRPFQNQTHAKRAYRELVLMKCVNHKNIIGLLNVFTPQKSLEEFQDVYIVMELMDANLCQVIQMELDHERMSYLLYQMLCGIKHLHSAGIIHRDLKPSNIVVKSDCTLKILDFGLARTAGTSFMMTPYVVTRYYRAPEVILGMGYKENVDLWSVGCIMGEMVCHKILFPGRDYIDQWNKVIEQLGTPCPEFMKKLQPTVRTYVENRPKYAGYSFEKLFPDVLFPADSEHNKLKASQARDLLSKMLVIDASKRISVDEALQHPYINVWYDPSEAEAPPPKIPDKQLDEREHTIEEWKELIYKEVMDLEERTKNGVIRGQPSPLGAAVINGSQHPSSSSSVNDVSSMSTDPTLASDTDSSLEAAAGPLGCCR
# UniProt Q15569, sequence (Q15569 whole entry, looked up): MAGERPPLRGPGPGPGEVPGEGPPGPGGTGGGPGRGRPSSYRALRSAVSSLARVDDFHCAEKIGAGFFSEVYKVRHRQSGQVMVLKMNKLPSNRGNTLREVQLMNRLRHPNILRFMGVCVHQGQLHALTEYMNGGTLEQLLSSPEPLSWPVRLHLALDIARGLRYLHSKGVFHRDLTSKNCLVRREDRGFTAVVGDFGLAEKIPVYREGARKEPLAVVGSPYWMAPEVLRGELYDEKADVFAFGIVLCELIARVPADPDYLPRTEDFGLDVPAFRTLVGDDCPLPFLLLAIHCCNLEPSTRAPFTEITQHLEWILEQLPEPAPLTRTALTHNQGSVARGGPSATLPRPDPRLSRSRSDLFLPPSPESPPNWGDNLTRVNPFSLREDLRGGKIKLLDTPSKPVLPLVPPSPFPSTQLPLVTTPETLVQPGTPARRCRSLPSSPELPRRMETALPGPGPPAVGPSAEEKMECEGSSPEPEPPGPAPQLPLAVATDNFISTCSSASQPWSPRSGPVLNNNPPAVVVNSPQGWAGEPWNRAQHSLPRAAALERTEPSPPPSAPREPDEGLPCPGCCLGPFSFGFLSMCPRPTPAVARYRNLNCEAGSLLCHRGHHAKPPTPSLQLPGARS
# UniProt P41240, sequence (P41240 whole entry, looked up): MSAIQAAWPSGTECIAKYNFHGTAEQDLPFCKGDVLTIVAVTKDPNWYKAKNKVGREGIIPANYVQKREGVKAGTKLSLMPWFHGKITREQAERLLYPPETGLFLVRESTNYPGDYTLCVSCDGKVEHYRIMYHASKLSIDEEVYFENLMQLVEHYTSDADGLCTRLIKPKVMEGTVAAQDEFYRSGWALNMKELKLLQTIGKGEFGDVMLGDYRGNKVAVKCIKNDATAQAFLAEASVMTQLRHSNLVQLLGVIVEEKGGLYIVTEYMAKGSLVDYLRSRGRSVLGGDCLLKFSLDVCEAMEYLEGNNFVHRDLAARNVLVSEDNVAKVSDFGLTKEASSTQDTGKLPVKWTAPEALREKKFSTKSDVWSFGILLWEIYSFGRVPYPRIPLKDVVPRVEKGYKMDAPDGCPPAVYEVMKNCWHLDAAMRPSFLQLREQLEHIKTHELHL
# UniProt P31749, sequence (P31749 whole entry, looked up): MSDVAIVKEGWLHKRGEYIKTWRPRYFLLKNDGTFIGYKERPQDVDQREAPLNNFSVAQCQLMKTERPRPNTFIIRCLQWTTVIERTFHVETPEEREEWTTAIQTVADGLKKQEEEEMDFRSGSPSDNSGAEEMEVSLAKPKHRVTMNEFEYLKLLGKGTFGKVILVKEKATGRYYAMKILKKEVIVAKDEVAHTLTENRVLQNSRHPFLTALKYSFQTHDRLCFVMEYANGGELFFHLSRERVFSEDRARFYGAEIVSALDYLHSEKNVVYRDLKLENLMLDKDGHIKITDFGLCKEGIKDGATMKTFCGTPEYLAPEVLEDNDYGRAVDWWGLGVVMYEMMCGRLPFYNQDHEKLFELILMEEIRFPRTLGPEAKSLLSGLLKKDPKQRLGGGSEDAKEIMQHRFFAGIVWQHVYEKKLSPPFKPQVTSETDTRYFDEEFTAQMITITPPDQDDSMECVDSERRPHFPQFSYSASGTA
# UniProt O75582, sequence (O75582 whole entry, looked up): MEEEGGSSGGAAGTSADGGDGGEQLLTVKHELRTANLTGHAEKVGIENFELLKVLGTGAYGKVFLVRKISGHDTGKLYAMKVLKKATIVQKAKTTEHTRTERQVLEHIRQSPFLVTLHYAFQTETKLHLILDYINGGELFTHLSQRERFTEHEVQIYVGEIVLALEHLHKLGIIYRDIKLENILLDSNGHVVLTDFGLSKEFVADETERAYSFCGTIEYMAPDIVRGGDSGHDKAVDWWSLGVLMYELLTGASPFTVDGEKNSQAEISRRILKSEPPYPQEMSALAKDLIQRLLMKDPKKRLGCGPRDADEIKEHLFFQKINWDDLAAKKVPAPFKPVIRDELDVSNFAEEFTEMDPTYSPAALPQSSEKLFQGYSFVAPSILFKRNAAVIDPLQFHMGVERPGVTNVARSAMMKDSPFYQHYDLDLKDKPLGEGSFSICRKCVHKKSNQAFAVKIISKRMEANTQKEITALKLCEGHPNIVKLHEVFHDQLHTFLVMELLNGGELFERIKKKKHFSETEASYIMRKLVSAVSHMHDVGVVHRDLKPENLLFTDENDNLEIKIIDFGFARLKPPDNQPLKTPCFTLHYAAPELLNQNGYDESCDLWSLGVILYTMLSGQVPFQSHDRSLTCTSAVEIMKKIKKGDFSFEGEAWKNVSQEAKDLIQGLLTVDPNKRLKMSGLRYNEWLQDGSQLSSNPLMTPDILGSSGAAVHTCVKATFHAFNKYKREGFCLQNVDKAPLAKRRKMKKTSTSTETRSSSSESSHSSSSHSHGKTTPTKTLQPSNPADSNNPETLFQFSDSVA
# UniProt O60674, sequence (O60674 whole entry, looked up): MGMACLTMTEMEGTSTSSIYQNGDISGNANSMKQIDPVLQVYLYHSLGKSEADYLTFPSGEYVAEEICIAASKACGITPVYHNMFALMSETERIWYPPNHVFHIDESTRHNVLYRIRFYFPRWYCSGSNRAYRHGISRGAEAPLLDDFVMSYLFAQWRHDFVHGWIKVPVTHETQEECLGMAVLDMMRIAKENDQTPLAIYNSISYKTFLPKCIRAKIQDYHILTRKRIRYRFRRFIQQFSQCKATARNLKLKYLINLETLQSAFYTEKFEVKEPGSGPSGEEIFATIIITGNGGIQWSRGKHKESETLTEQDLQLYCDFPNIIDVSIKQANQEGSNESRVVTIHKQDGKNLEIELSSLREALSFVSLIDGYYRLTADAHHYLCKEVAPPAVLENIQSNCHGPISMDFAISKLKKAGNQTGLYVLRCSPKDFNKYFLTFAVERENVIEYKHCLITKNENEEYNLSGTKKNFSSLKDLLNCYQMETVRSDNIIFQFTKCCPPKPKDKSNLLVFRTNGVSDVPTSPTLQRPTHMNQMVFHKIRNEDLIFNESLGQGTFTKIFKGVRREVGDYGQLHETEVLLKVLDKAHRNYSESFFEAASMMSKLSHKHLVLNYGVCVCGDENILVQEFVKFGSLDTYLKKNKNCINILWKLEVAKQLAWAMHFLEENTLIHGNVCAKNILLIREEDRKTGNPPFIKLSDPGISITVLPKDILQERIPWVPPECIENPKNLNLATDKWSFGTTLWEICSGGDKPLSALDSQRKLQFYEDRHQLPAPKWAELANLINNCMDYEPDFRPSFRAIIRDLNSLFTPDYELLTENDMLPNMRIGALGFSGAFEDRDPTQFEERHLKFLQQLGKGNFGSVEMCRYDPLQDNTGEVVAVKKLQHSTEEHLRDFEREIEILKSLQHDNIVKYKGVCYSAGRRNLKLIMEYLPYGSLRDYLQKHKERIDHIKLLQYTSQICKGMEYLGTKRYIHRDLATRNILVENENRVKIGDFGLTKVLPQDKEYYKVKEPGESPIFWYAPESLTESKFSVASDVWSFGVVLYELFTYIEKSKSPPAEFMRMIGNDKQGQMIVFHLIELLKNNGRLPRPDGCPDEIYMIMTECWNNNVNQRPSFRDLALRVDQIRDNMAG
target,measurement,setting,value
JNK1 (UniProt P45983),kinase activity remaining,inhibitor concentration 0.1 µM,96%
same,kinase activity remaining,inhibitor concentration 1 µM,93%
same,kinase activity remaining,inhibitor concentration 10 µM,92%
CDK2-Cyclin A (UniProt P24941),kinase activity remaining,inhibitor concentration 0.1 µM,111%
same,kinase activity remaining,inhibitor concentration 1 µM,93%
same,kinase activity remaining,inhibitor concentration 10 µM,57%
TAO1,kinase activity remaining,inhibitor concentration 0.1 µM,109%
same,kinase activity remaining,inhibitor concentration 1 µM,98%
same,kinase activity remaining,inhibitor concentration 10 µM,70%
PKB beta (UniProt P31749),kinase activity remaining,inhibitor concentration 0.1 µM,100%
same,kinase activity remaining,inhibitor concentration 1 µM,90%
same,kinase activity remaining,inhibitor concentration 10 µM,69%
p38 delta MAPK,kinase activity remaining,inhibitor concentration 0.1 µM,108%
same,kinase activity remaining,inhibitor concentration 1 µM,103%
same,kinase activity remaining,inhibitor concentration 10 µM,94%
CK2,kinase activity remaining,inhibitor concentration 0.1 µM,100%
same,kinase activity remaining,inhibitor concentration 1 µM,97%
same,kinase activity remaining,inhibitor concentration 10 µM,93%
TESK1 (UniProt Q15569),kinase activity remaining,inhibitor concentration 0.1 µM,112%
same,kinase activity remaining,inhibitor concentration 1 µM,111%
same,kinase activity remaining,inhibitor concentration 10 µM,101%
MSK1 (UniProt O75582),kinase activity remaining,inhibitor concentration 0.1 µM,120%
same,kinase activity remaining,inhibitor concentration 1 µM,105%
same,kinase activity remaining,inhibitor concentration 10 µM,99%
SmMLCK,kinase activity remaining,inhibitor concentration 0.1 µM,118%
same,kinase activity remaining,inhibitor concentration 1 µM,112%
same,kinase activity remaining,inhibitor concentration 10 µM,110%
EPH-A2,kinase activity remaining,inhibitor concentration 0.1 µM,90%
same,kinase activity remaining,inhibitor concentration 1 µM,95%
same,kinase activity remaining,inhibitor concentration 10 µM,76%
IGF-1R,kinase activity remaining,inhibitor concentration 0.1 µM,101%
same,kinase activity remaining,inhibitor concentration 1 µM,108%
same,kinase activity remaining,inhibitor concentration 10 µM,114%
CSK (UniProt P41240),kinase activity remaining,inhibitor concentration 0.1 µM,117%
same,kinase activity remaining,inhibitor concentration 1 µM,111%
same,kinase activity remaining,inhibitor concentration 10 µM,106%
JAK2 (UniProt O60674),kinase activity remaining,inhibitor concentration 0.1 µM,101%
same,kinase activity remaining,inhibitor concentration 1 µM,102%
same,kinase activity remaining,inhibitor concentration 10 µM,79%
